Assay results from PubChem BioAssay (Tox21).
Records with an inconclusive call do not appear. Values without a mark were called inactive. Calls follow the shape of the dose curve; as a rule, active = well fitted activation curve with a large enough effect in the repeat runs; inconclusive = weak or mixed curves; inactive = flat fitted curve, though single readings scatter.

Test: A CellTox Green Cytotoxicity Assay to monitor cytotoxicity in HEK293 cells - 24 hour (AID 1224875); also: nearly all actives have a fitted effect of over 45% in size
Details: CellTox Green fluorescence; series mostly up to 76.8 µM; activity change: at the top concentration
Procedure, shortened: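 HEK293 cells, 600/well, were preincubated 5 hours and then exposed to compounds at 37 C for up to 40 hours. A cell-impermeant cyanine dye staining dead-cell DNA was read by fluorescence at 0, 8, 16, 24, 32 and 40 h time points.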
% is scaled to controls: 0 for no effect and ±100 for the full control effect.

SMILES	activity change
C=CC(=O)NCOCC(C)C	-10.3%
CC(C)C(OC(=O)c1ccccc1)C(C)(C)COC(=O)c1ccccc1 (stereo unspecified)	5.16%
C=CCNc1nc(NCC=C)nc(N2CCN(C(c3ccc(F)cc3)c3ccc(F)cc3)CC2)n1	6.32% [at 35.3 µM, hits give high values]
CCCCN(CCCC)C(=S)SSC(=S)N(CCCC)CCCC	12%
Fc1ccccc1[C@@H](F)COC1CCC(Nc2ncnc3[nH]ncc23)CC1 (stereo partly specified)	4.73%
CC1=CC(O)CC(C)(C)C1 (stereo unspecified)	-3.13%
O=c1[nH]c2ccc(S(=O)CCN3CCC(Cc4ccc(F)cc4)CC3)cc2o1 (stereo unspecified)	-5.93%
CCOC(=O)N1CCC(n2c(=O)[nH]c3cc(Cl)ccc32)CC1	-2.36% [at 35.3 µM, hits give high values]
CCCCC(CC)C(=O)OCCOCCOCCOCCOC(=O)C(CC)CCCC (stereo unspecified)	5.24%
O=[N+]([O-])c1cccc(S(=O)(=O)NCCNS(=O)(=O)c2cccc([N+](=O)[O-])c2)c1	21.7% [at 35.3 µM, hits give high values]
CC(C)(C)C(=O)O	8.23%
C(=C\c1ccccc1)/CN1CCN(C(c2ccccc2)c2ccccc2)CC1	-0.286% [at 35.3 µM, hits give high values]
CC1CC(=O)NN=C1c1ccc(NCC(C)(C)NCC(O)COc2cc(Cl)ccc2C#N)cc1 (stereo unspecified)	6.77% [at 35.3 µM, hits give high values]
CC(CCc1ccc2c(c1)OCO2)NN (stereo unspecified)	1.01% [at 35.3 µM, hits give high values]
CCCCCCCCCOC(C)=O	-2.2%
O=C(CCC1CCN(Cc2ccccc2)CC1)c1ccc2c(c1)NCCCC2	26.5% [at 35.3 µM, hits give high values]

SMILES	activity change
CCCCCCOC(=O)C(C)C	9.15%
CCCOC(=O)c1ccc(C(=O)OCCC)nc1	-1.67%
CO/N=C1\CN(c2nc3c(cc2F)c(=O)c(C(=O)O)cn3C2CC2)CC1CN (stereo unspecified)	-7.36% [at 35.3 µM, hits give high values]
C/C=C/C=C/CCCCCCCO	11.9%
CCOC(=O)CC(=O)C(=O)OCC	16.9%
Cc1ccc(Nc2nccc(N(C)c3ccc4c(C)n(C)nc4c3)n2)cc1S(N)(=O)=O	-4.66% [at 35.3 µM, hits give high values]
O=S1OCCO1	0.518%
CC1CC(O)CC(C)(C)C1 (stereo unspecified)	9.89%
CCCCC(=O)O[C@]1(C(=O)CO)[C@@H](C)C[C@H]2[C@@H]3CCC4=CC(=O)C=C[C@]4(C)[C@@]3(F)[C@@H](O)C[C@@]21C	8.72%
CC(=O)[C@H]1CC[C@H]2[C@@H]3C[C@H](C)C4=CC(=O)CC[C@]4(C)[C@H]3[C@@H](O)C[C@]12C	-4.93% [at 35.3 µM, hits give high values]
CC(=O)Oc1ccc2c(c1)CC[C@@H]1[C@@H]2CC[C@]2(C)[C@@H](O)CC[C@@H]12	18.1% [at 35.3 µM, hits give high values]
CNC(=O)N(c1ccccc1)c1ccccc1	-0.979%
CC(=O)OCC(=O)[C@H]1CC[C@H]2[C@@H]3CCC4=CC(=O)CC[C@]4(C)[C@H]3CC[C@]12C	12.6% [at 35.3 µM, hits give high values]
CCCC1C(CC)=CC(CC)=CN1c1ccccc1 (stereo unspecified)	10.5%
C1COCO1	3.82%
